From PubChem BioAssay AID1159580 (chemical genetic matrix, 2015)
Several values for one entry are separate records, joined by “and”; a condition that tells them apart may be missing. Identical values can stand only once. In all, about 5,500 compounds went through this assay and about 2,000 (36%) were called active. Roughly 18% stayed inconclusive and do not appear here. Rule as the data show it: active = normalized growth mostly below about 0.91 (no sharp cut-off); inconclusive = no clear call, values can overlap the other calls; inactive = mostly above about 0.92. This is one part of the list.

Test: chemical genetic growth profiling, strain panel (AID 1159580);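 also: tested at 20 µM; growth read once vehicle control cultures reached saturation at 30 °C; 1 = growth at the plate median or of vehicle wells; lower values mean less growth of the strain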
Conditions: growth OD
[1] = S. cerevisiae deletion strains, locus YBR021W, strain FUR4, active compounds read low
[2] = S. cerevisiae deletion strains, locus YBR229C, strain ROT2, active compounds read low
[3] = S. cerevisiae deletion strains, locus YCL029C, strain bik1, active compounds read low
[4] = S. cerevisiae deletion strains, locus YDL035C, strain GPR1, active compounds read low
[5] = S. cerevisiae deletion strains, locus YDL074C, strain BRE1, active compounds read low
[6] = S. cerevisiae deletion strains, locus YDL101C, strain DUN1, active compounds read low
[7] = S. cerevisiae deletion strains, locus YDL134C, strain PPH21, active compounds read low
[8] = S. cerevisiae deletion strains, locus YDL185W, strain tfp1, active compounds read low
[9] = S. cerevisiae deletion strains, locus YDL192W, strain arf1, active compounds read low
[10] = S. cerevisiae deletion strains, locus YDR101C, strain arx1, active compounds read low
[11] = S. cerevisiae deletion strains, locus YDR162C, strain NBP2, active compounds read low
[12] = S. cerevisiae deletion strains, locus YDR318W, strain mcm21, active compounds read low
[13] = S. cerevisiae deletion strains, locus YDR388W, active compounds read low
[14] = S. cerevisiae deletion strains, locus YDR502C, strain sam2, active compounds read low
[15] = S. cerevisiae deletion strains, locus YEL061C, strain CIN8, active compounds read low
[16] = S. cerevisiae deletion strains, locus YER110C, active compounds read low
[17] = S. cerevisiae deletion strains, locus YER155C, strain BEM2, active compounds read low
[18] = S. cerevisiae deletion strains, locus YER167W, strain BCK2, active compounds read low
[19] = S. cerevisiae deletion strains, locus YGL078C, strain dbp3, active compounds read low
[20] = S. cerevisiae deletion strains, locus YGL086W, strain mad1, active compounds read low
[21] = S. cerevisiae deletion strains, locus YGL248W, strain PDE1, active compounds read low
[22] = S. cerevisiae deletion strains, locus YGR078C, strain PAC10, active compounds read low
[23] = S. cerevisiae deletion strains, locus YGR135W, strain pre9, active compounds read low
[24] = S. cerevisiae deletion strains, locus YGR252W, strain gcn5, active compounds read low
[25] = S. cerevisiae deletion strains, locus YHR030C, strain SLT2, active compounds read low
[26] = S. cerevisiae deletion strains, locus YHR079C, strain IRE1 (second series), active compounds read low
[27] = S. cerevisiae deletion strains, locus YHR079C, strain IRE1, active compounds read low
[28] = S. cerevisiae deletion strains, locus YHR094C, strain hxt1, active compounds read low
[29] = S. cerevisiae deletion strains, locus YHR129C, strain ARP1, active compounds read low
[30] = S. cerevisiae deletion strains, locus YHR200W, strain rpn10, active compounds read low
[31] = S. cerevisiae deletion strains, locus YIL066C, strain RNR3, active compounds read low
[32] = S. cerevisiae deletion strains, locus YIL073C, strain SPO22, active compounds read low
[33] = S. cerevisiae deletion strains, locus YIL125W, strain kgd1, active compounds read low
[34] = S. cerevisiae deletion strains, locus YIR030C, strain dcg1, active compounds read low
[35] = S. cerevisiae deletion strains, locus YJL095W, strain BCK1, active compounds read low
[36] = S. cerevisiae deletion strains, locus YJL134W, strain LCB3, active compounds read low
[37] = S. cerevisiae deletion strains, locus YJL168C, strain set2, active compounds read low
[38] = S. cerevisiae deletion strains, locus YJL187C, strain SWE1 (second series), active compounds read low
[39] = S. cerevisiae deletion strains, locus YJR043C, strain POL32, active compounds read low
[40] = S. cerevisiae deletion strains, locus YJR066W, strain TOR1, active compounds read low
[41] = S. cerevisiae deletion strains, locus YKL009W, strain mrt4, active compounds read low
[42] = S. cerevisiae deletion strains, locus YKL068W, active compounds read low
[43] = S. cerevisiae deletion strains, locus YKL085W, strain MDH1 (second series), active compounds read low
[44] = S. cerevisiae deletion strains, locus YKL085W, strain MDH1, active compounds read low
[45] = S. cerevisiae deletion strains, locus YKR001C, strain vps1, active compounds read low
[46] = S. cerevisiae deletion strains, locus YLR039C, strain RIC1, active compounds read low
[47] = S. cerevisiae deletion strains, locus YLR058C, strain SHM2, active compounds read low
[48] = S. cerevisiae deletion strains, locus YLR102C, strain apc9, active compounds read low
[49] = S. cerevisiae deletion strains, locus YLR113W, strain HOG1, active compounds read low
[50] = S. cerevisiae deletion strains, locus YLR262C, strain YPT6, active compounds read low
[51] = S. cerevisiae deletion strains, locus YLR268W, strain sec22, active compounds read low
[52] = S. cerevisiae deletion strains, locus YLR330W, strain CHS5, active compounds read low
[53] = S. cerevisiae deletion strains, locus YLR342W, strain FKS1 (second series), active compounds read low
[54] = S. cerevisiae deletion strains, locus YLR371W, strain rom2, active compounds read low
[55] = S. cerevisiae deletion strains, locus YLR418C, strain cdc73, active compounds read low
[56] = S. cerevisiae deletion strains, locus YML016C, strain PPZ1, active compounds read low
[57] = S. cerevisiae deletion strains, locus YML032C, strain rad52, active compounds read low
[58] = S. cerevisiae deletion strains, locus YML124C, strain tub3, active compounds read low
[59] = S. cerevisiae deletion strains, locus YMR078C, strain ctf18, active compounds read low
[60] = S. cerevisiae deletion strains, locus YMR223W, strain ubp8, active compounds read low
[61] = S. cerevisiae deletion strains, locus YMR307W, strain GAS1, active compounds read low
[62] = S. cerevisiae deletion strains, locus YNL067W, strain RPL9B, active compounds read low
[63] = S. cerevisiae deletion strains, locus YNL183C, strain NPR1, active compounds read low
[64] = S. cerevisiae deletion strains, locus YNL233W, strain BNI4, active compounds read low
[65] = S. cerevisiae deletion strains, locus YNL250W, strain rad50, active compounds read low
[66] = S. cerevisiae deletion strains, locus YNL271C, strain bni1, active compounds read low
[67] = S. cerevisiae deletion strains, locus YNL298W, strain CLA4, active compounds read low
[68] = S. cerevisiae deletion strains, locus YNL307C, strain MCK1, active compounds read low
[69] = S. cerevisiae deletion strains, locus YNR052C, strain pop2, active compounds read low
[70] = S. cerevisiae deletion strains, locus YOL012C, strain htz1
[71] = S. cerevisiae deletion strains, locus YOL147C, strain pex11, active compounds read low
[72] = S. cerevisiae deletion strains, locus YOR061W, strain CKA2, active compounds read low
[73] = S. cerevisiae deletion strains, locus YOR069W, strain VPS5, active compounds read low
[74] = S. cerevisiae deletion strains, locus YOR136W, strain idh2, active compounds read low
[75] = S. cerevisiae deletion strains, locus YOR144C, strain elg1, active compounds read low
[76] = S. cerevisiae deletion strains, locus YOR184W, strain ser1, active compounds read low
[77] = S. cerevisiae deletion strains, locus YOR231W, strain MKK1, active compounds read low
[78] = S. cerevisiae deletion strains, locus YOR316C, strain cot1, active compounds read low
[79] = S. cerevisiae deletion strains, locus YPL256C, strain CLN2, active compounds read low
[80] = S. cerevisiae deletion strains, locus YPR119W, strain clb2, active compounds read low
[81] = S. cerevisiae deletion strains, locus YPR141C, strain kar3, active compounds read low
[82] = S. cerevisiae deletion strains, locus YPR163C, strain tif3, active compounds read low
[83] = S. cerevisiae deletion strains, locus YPR167C, strain met16, active compounds read low
[84] = S. cerevisiae deletion strains, strain wtn01, active compounds read low

Measured: normalized growth

COc1cccc(O)c1O
inactive: [1] 1.02 | [2] 1.04 | [3] 1 | [4] 1.03 | [5] 1.01 | [6] 1.01 | [7] 1.08 | [8] 1.01 | [9] 1 | [10] 1.01 | S. cerevisiae deletion strains, locus YDR150W, strain NUM1, active compounds read low 1.04 | [11] 1.07 | [12] 1 | [13] 1.01 | [14] 1.01 | [15] 1.02 | [16] 0.996 | [17] 1.04 | [18] 1.05 | [19] 1.01 | [20] 0.999 | [21] 1.03 | [22] 1.05 | [23] 0.976 | [24] 0.936 | [25] 1.03 and 0.988 | [26] 1.02 | [27] 0.999 | [28] 1 | [29] 1.02 | [30] 1 | [31] 1.06 | [32] 1.03 | [33] 1 | [34] 1.04 | [35] 1.02 and 0.997 | [36] 1.03 | [37] 1 | [38] 0.976 | [39] 1.04 | [40] 0.925 | [41] 1.01 | [42] 1.01 | [43] 1.02 | [44] 1.02 | [45] 1.02 | [46] 1.17 | [47] 0.995 | [48] 0.995 | [49] 0.989 | [50] 1.15 | [51] 0.989 | [52] 1.03 | [53] 1.01 | [54] 1 | [55] 1.01 | [56] 1.03 | [57] 1.01 | [58] 1.01 | [59] 0.99 | [60] 0.997 | [61] 1.09 | [62] 1.05 | [63] 0.926 | [64] 1.05 | [65] 0.996 | [66] 0.994 | [67] 0.99 | [68] 1.01 | [69] 1.01 | S. cerevisiae deletion strains, locus YOL006C, strain TOP1, active compounds read low 1.27 | [70] 0.899 | [71] 1 | [72] 1.02 | [73] 1.02 | [74] 0.994 | [75] 1.01 | [76] 1.02 | [77] 1.01 | [78] 0.995 | [79] 0.994 | [80] 1.02 | [81] 1.01 | [82] 0.978 | [83] 1.02 | [84] 0.997

COc1ccc2c(c1OC)OC[C@@H](c1ccc(OC)c(OC)c1OC)C2
inactive: S. cerevisiae deletion strains, locus YAL013W, strain DEP1, active compounds read low 1.01 | [1] 0.972 | [2] 1 | [3] 1.01 | [4] 1.01 | [5] 0.999 | [6] 1.01 | [7] 0.999 | [8] 1.02 | [9] 1.01 | [10] 1 | [11] 1 | [12] 1.03 | [13] 1.01 | [14] 0.996 | [15] 1.01 | [16] 1 | [17] 1.01 | [18] 1.03 | [19] 1 | [20] 0.994 | [21] 1.01 | [22] 0.998 | [23] 0.999 | [24] 0.976 | [25] 1.02 and 1.03 | [26] 1.01 | [27] 1.02 | [28] 1.01 | [29] 1.02 | [30] 1.01 | [31] 1.01 | [32] 1.03 | [33] 1 | [34] 1.01 | [35] 0.998 and 1.04 | [36] 1.01 | [37] 1.01 | [38] 1 | [39] 1.02 | [40] 0.983 | [41] 1.01 | [42] 1 | [43] 0.993 | [44] 0.993 | S. cerevisiae deletion strains, locus YKL190W, strain CNB1, active compounds read low 1.01 | [45] 1 | [46] 1.13 | [47] 1 | [48] 1.02 | [49] 0.939 | [50] 1.14 | [51] 0.996 | [52] 1.01 | [53] 1.04 | [54] 1.01 | [55] 0.988 | [56] 1.02 | [57] 1.02 | [58] 1 | [59] 1 | [60] 0.999 | S. cerevisiae deletion strains, locus YMR263W, strain SAP30, active compounds read low 0.996 | [61] 0.927 | [62] 1.01 | [63] 0.97 | [64] 0.997 | [65] 0.998 | [66] 0.999 | [67] 0.998 | [68] 1.04 | S. cerevisiae deletion strains, locus YNL322C, strain KRE1, active compounds read low 1.01 | [69] 1.02 | [70] 1.06 | [71] 1 | [72] 1.01 | [73] 1.01 | [74] 1.01 | [75] 1 | [76] 0.976 | [77] 1.06 | [78] 1.01 | S. cerevisiae deletion strains, locus YPL241C, strain CIN2, active compounds read low 1.01 | [79] 1.06 | [80] 1 | [81] 1.02 | [82] 1.01 | [83] 1.01 | [84] 1.02 | S. cerevisiae strains, strain wild type, active compounds read low 1.01
